This note sets out measurements from ChEMBL document CHEMBL4513147, “CO-ADD screening of Armstrong State University (GA, USA) compounds”.

One assay deals with Klebsiella pneumoniae. The settings on record: Concentration 32 ug.mL-1; ASSAY_TEST Inhibition of Bacterial Growth; detection method Absorption (OD600); MEDIA CAMHB; plate type 384well; NBS; CORNING #3640; time 18 hr.
The test system of the next assay is Candida albicans. The settings on record: 32 ug/mL.
The subject of the next assay is Cryptococcus neoformans. The note with it: Concentration 32 ug.mL-1; ASSAY_TEST Inhibition of Fungal Growth; detection method Resazurin; Absorption (OD600-OD570); plate type 384well; NBS; CORNING #3640. Background: Resazurin is reduced to fluorescent resorufin, in cell work by metabolically active cells.

Entries with a potency or affinity are not part of this list.

For the molecule `COc1ccc2c(c1)C(=O)C(=Cc1cccnc1OC)CC2`, the Inhibition (in general, the drop in the measured response relative to a control, in per cent) is 14.75% in the assay on Klebsiella pneumoniae, 2.73% in the assay with Candida albicans and -33.37% in the assay on Cryptococcus neoformans.

In the case of `COc1ccc2c(c1)CCC(=Cc1cccnc1)C2=O`, the results for the Inhibition in the assay with Klebsiella pneumoniae, in the assay with Candida albicans and in the assay on Cryptococcus neoformans were 16.02%, 2.52% and -44.32%, respectively.

In the case of `COc1ccc2c(c1)C(O)C(=Cc1cccnc1Cl)CC2` (stereo not drawn), the Inhibition is 10.57% in the assay on Klebsiella pneumoniae, 15% in the assay with Candida albicans and -69.16% with Cryptococcus neoformans.

For the molecule `COc1cccc2c1CCC(=Cc1cccc(C=C3CCc4c(OC)cccc4C3=O)c1)C2=O`, the Inhibition in the assay with Klebsiella pneumoniae is 0.44%; with Candida albicans it was 12.4%; with Cryptococcus neoformans, -91.11%.

For `COc1ccc2c(c1)C(=O)C(=Cc1ccccn1)CC2`, the Inhibition was 11.4% with Klebsiella pneumoniae, 3.51% in the assay on Candida albicans and -7.78% in the assay with Cryptococcus neoformans.

Take `COc1ccc2c(c1)C(=O)C(=Cc1cccc(C=C3CCc4ccc(OC)cc4C3=O)c1)CC2`: the values for the Inhibition in the assay with Klebsiella pneumoniae, in the assay with Candida albicans and in the assay on Cryptococcus neoformans were 10.58%, 2.22% and -34.17%, respectively.

In the case of `COc1ccc2c(c1)C(=O)C(=Cc1ccoc1)CC2`, the Inhibition with Klebsiella pneumoniae was 17.88%; in the assay with Candida albicans, 8.42%; with Cryptococcus neoformans, -57.68%.

For the molecule `COc1ccc2c(c1)CCC(=Cc1ccc(OC)nc1)C2=O`, the Inhibition in the assay on Klebsiella pneumoniae was 13.52%; in the assay on Candida albicans, 3.72%; in the assay with Cryptococcus neoformans, -60.31%.

Consider `COc1ccc2c(c1)C(=O)C(=Cc1ccco1)CC2`, for which the values for the Inhibition with Klebsiella pneumoniae, in the assay with Candida albicans and in the assay on Cryptococcus neoformans were 14.42%, 6.5% and -54.58%, respectively.

Turning to `COc1ccc2c(c1)CCC(=Cc1ccco1)C2=O`, the Inhibition in the assay on Klebsiella pneumoniae is 10.81%; with Candida albicans, 4.52%; with Cryptococcus neoformans, -43.38%.

Regarding `COc1ccc2c(c1)CCC(=Cc1cncc(Br)c1)C2=O`, the figures for the Inhibition in the assay on Klebsiella pneumoniae, with Candida albicans and in the assay on Cryptococcus neoformans were 10.09%, 4.95% and -1.36%, respectively.

With `COc1ccc2c(c1)CCC(=Cc1ccncc1)C2=O`, the Inhibition is 14.05% in the assay on Klebsiella pneumoniae, 2.55% with Candida albicans and -80.91% with Cryptococcus neoformans.

For the molecule `COc1cc2c(cc1OC)C(=O)C(=Cc1ccco1)CC2`, the Inhibition in the assay with Klebsiella pneumoniae was 12.89%; with Candida albicans, 36.5%; with Cryptococcus neoformans it was -192.19%.

For the molecule `COc1ccc2c(c1)C(=O)C(=Cc1cnccc1OC)CC2`, the Inhibition in the assay with Klebsiella pneumoniae is 13.46%; in the assay with Candida albicans, 2.37%; with Cryptococcus neoformans, -28.9%.

As for `COc1ccc2c(c1)C(=O)C(=Cc1cncc(Br)c1)CC2`, the Inhibition was 11.33% in the assay on Klebsiella pneumoniae, 3.19% in the assay with Candida albicans and -18.22% in the assay with Cryptococcus neoformans.

As for `COc1ccc2c(c1)CCC(=Cc1ccccn1)C2=O`, the values for the Inhibition with Klebsiella pneumoniae, with Candida albicans and in the assay with Cryptococcus neoformans were 8.96%, 0.77% and -41.47%, respectively.

Take `COc1ccc2c(c1)C(=O)C(=Cc1cccnc1)CC2`: the results for the Inhibition in the assay on Klebsiella pneumoniae, with Candida albicans and in the assay with Cryptococcus neoformans were 13.34%, 3.76% and 20.35%, respectively.

In the case of `COc1ccc(/C=C/C(=O)c2ccc(OCc3ccc(Br)cc3)cc2)cc1OC`, the Inhibition was 12.55% in the assay with Klebsiella pneumoniae, 14.1% with Candida albicans and -82.08% in the assay with Cryptococcus neoformans.

For `COc1ccc2c(c1)C(=O)C(=Cc1cccnc1Cl)CC2`, the Inhibition in the assay on Klebsiella pneumoniae is 12.62%; in the assay with Candida albicans, 6.91%; with Cryptococcus neoformans, -40.92%.

With `COc1ccc2c(c1)CCC(=Cc1cnccc1OC)C2=O`, the Inhibition with Klebsiella pneumoniae was 11.4%; in the assay on Candida albicans, -0.18%; in the assay on Cryptococcus neoformans it was -48.3%.

In the case of `CC(C)(C)OC(=O)N1CC(=Cc2ccco2)C(=O)/C(=C/c2ccco2)C1`, the figures for the Inhibition in the assay with Klebsiella pneumoniae, in the assay with Candida albicans and in the assay with Cryptococcus neoformans were 8.12%, 19.9% and -64.29%, respectively.

Take `COc1cccc2c1CCC(=Cc1ccoc1)C2=O`: the Inhibition in the assay with Klebsiella pneumoniae is 11.44%; in the assay with Candida albicans, 10.1%; with Cryptococcus neoformans it was -46.61%.

Turning to `COc1ccc2c(c1)CCC(=Cc1cccnc1Br)C2=O`, the values for the Inhibition with Klebsiella pneumoniae, in the assay on Candida albicans and in the assay with Cryptococcus neoformans were 13.02%, 3.93% and -19.45%, respectively.

As to `COc1ccc2c(c1)CCC(=Cc1cccnc1Cl)C2=O`, the Inhibition is 12.5% in the assay on Klebsiella pneumoniae, 3.75% with Candida albicans and -15.01% in the assay with Cryptococcus neoformans.

`Cc1ccc(C=C2CN(C(=O)OC(C)(C)C)C/C(=C\c3ccc(C)cc3C)C2=O)c(C)c1`: the Inhibition in the assay on Klebsiella pneumoniae is 13.54%; in the assay on Candida albicans it was -1.7%; with Cryptococcus neoformans it was -52.76%.

With `CC(C)(C)OC(=O)N1CC(=Cc2ccoc2)C(=O)/C(=C/c2ccoc2)C1`, the figures for the Inhibition in the assay with Klebsiella pneumoniae, in the assay with Candida albicans and in the assay with Cryptococcus neoformans were 21.57%, 14.2% and -84.77%, respectively.

For `COc1ccc2c(c1)C(=O)C(=Cc1cccnc1Cl)CC2.Cl`, the figures for the Inhibition in the assay on Klebsiella pneumoniae, in the assay with Candida albicans and in the assay with Cryptococcus neoformans were 17.3%, 3.54% and -54.29%, respectively.

As to `COc1ccc2c(c1)CCC(=Cc1ccoc1)C2=O`, the Inhibition with Klebsiella pneumoniae was 11.83%; with Candida albicans it was 5.64%; in the assay with Cryptococcus neoformans, -36.87%.

With `COc1cccc2c1CCC(=Cc1ccco1)C2=O`, the Inhibition in the assay on Klebsiella pneumoniae amounted to 9.39%; in the assay with Candida albicans it was 2.23%; in the assay with Cryptococcus neoformans, 7.54%.

As for `COc1ccc2c(c1)C(=O)C(=Cc1cccnc1Br)CC2`, the Inhibition was 8.16% with Klebsiella pneumoniae, 1.26% with Candida albicans and -14.82% with Cryptococcus neoformans.

Consider `COc1cc2c(cc1OC)C(=O)C(=Cc1ccoc1)CC2`, for which the Inhibition is 14.64% with Klebsiella pneumoniae, 20% with Candida albicans and -157.54% in the assay with Cryptococcus neoformans.
